FBW7 act: FBW7 E3 ligase activators, primary screen, biochemical, AlphaScreen, human; F-box/WD repeat-containing protein 7 (Homo sapiens), Q969H0; AlphaScreen FBW7–phospho-cyclin E peptide binding, activator screen; normalized activity (activation), % at 26.1 µM; hit rate 0.13% among 650,000; AID 1259310, 2017; in the data active = normalized activity above about 1.9%;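 also: purified mutant Fbw7 with reduced substrate affinity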
MITF inh: MITF inhibitors, primary screen, biochemical, AlphaScreen, human. Microphthalmia-associated transcription factor (Homo sapiens), O75030. AlphaScreen MITF homodimerization, bead proximity signal. inhibition, % at 2.6 µM. hit rate 0.91% among 650,000. AID 1259374, 2018; in the data active = inhibition above about 50%;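 also: 0% = vehicle wells with protein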
Target sequence (O75030 whole entry, looked up): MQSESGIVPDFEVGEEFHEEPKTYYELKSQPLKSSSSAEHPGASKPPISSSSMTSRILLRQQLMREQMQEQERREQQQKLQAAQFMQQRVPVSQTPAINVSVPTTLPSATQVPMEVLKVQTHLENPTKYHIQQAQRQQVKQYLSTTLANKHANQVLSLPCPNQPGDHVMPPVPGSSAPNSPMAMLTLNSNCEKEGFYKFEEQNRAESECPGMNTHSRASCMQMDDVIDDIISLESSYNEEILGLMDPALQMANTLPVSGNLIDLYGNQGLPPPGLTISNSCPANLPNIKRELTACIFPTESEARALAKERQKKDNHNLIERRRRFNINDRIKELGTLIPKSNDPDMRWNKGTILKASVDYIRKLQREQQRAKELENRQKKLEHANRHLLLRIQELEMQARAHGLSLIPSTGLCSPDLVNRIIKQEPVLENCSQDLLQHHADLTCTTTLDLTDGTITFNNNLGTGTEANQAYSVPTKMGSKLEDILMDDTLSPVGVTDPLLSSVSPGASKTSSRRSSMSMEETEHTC
TEAD-YAP block: TEAD-YAP interaction inhibition, primary screen, TEAD-YAP interaction inhibitor project, luminescence, HEK-TIYL cells; inhibition, % at 9.12 µM; hit rate 1.4% among 640,000; AID 1259422, 2018; TEAD-Gal4/YAP UAS-luciferase luminescence; in the data active = inhibition above about 32%;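 also: 0% = median of test compound wells and 100% = reference inhibitor wells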
GPR151 activ: activators of human GPR151, primary screen, cell-based, PathHunter beta-arrestin, luminescence. G-protein coupled receptor 151 (Homo sapiens), Q8TDV0. PathHunter beta-arrestin GPR151 cells. activation, % at 11.2 µM. hit rate 1% among 650,000; in the data active = activation above about 4.9%;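 also: 0% = median of compound wells and 100% = cells with positive control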
GPR151 confirm: GPR151 activators, triplicate retest, confirmation, cell-based, PathHunter beta-arrestin, luminescence; 6,700 tested, under 10 active; shares compounds with GPR151 activ; activation, % at 11.2 µM; GPR151 PathHunter beta-arrestin cells, 90 min; % of EA-reagent control over plate median;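 active = mean percent activation across replicates above the confirmation screen cutoff of 4.91%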
GPR119 ag: GPR119 activators in beta-arrestin cells, counter-screen for GPR151 activator project, cell-based, PathHunter beta-arrestin, luminescence, triplicate. shares compounds with GPR151 activ. 90 min; 0 = compound-well median, 100 = enzyme-acceptor control. activation, % at 11.2 µM. hit rate 0.3% among 6,700. AID 1508611, 2020;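 active = mean percent activation in the counterscreen above 29.09%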;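 also: counterscreen on off-target GPR119 to flag nonselective hits from the GPR151 activator screen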
Starred values were filed as active, the others as inactive; . = not tested or not shown; ! = not active in a repeat. Hits are enriched below; roughly 3.5% of the tested compounds scored in any of these assays.

SMILES | FBW7 act | MITF inh | TEAD-YAP block | GPR151 activ | GPR151 confirm | GPR119 ag
COc1ccc(C(=O)NCCc2c(C)[nH]c3c(C)ccc(F)c23)cc1OC | -0.2 | 7.9 | 4.4 | 0.8 | . | .
Cc1cccc(CSc2nc(=O)n3ccccc3n2)c1 | -0.1 | -6.9 | -9.8 | 5.2* | -1.1 | -0.3
CCOc1ccccc1C1NC(=O)NC(C)=C1C(=O)OC1CCCC(C)C1 (stereo not given) | 0.4 | 15.1 | -13.8 | -0.3 | . | .
COC(=O)c1cccc(C(=O)N2CCC[C@@H]3CN(C(=O)C(C)C)CC[C@H]32)c1 | 0.1 | 5.1 | -5.9 | 7.1* | 0.2 | 11.1
Cc1cc2c(cc3c(=O)n(CC(=O)N4CCCC(C)C4)nc(C)n32)s1 (stereo not given) | 0.1 | 16.6 | 2.1 | -0.3 | . | .
COCC(=O)Nc1nnc(SCCN2CCCCC2)s1 | 0.0 | 16.8 | -0.9 | 0.4 | . | .
CCC1CN(CCNC(=O)CC2CCCC2)Cc2cc(OC)ccc2O1 (stereo not given) | -0.1 | -3.8 | 5.9 | 6.9* | 2.0 | 4.8
CCOc1ccc(-n2c(N)c(C(=O)Nc3ccccc3C)sc2=S)cc1 | 0.1 | 12.7 | 7.2 | -0.3 | . | .
CC1Sc2cc(S(=O)(=O)CCC(=O)Nc3ccccc3F)ccc2NC1=O (stereo not given) | -0.1 | -1.2 | -2.5 | 5.3* | -0.5 | -7.0
CCOC(=O)CN1C(=O)N[C@@H](c2ccc(Br)cc2)C(C(=O)OC)=C1C | 0.6 | 13.2 | . | 5.0* | 1.2 | 13.8
COc1cc(OC)cc(C(=O)N(Cc2nc(-c3ccc(C)cc3)no2)C(C)C)c1 | -0.2 | 2.9 | 1.3 | -0.5 | . | .
O=C(O)CN=C(NS(=O)(=O)c1ccccc1)c1ccccc1 | 0.2 | -2.0 | 14.4 | 4.9*! | 0.5 | 13.1
COc1ccc(C(=O)Oc2ccc(/C=C/c3ccncc3)cc2)cc1OC | -0.1 | 13.3 | 57.2* | 5.2* | -0.4 | 3.5
O=C(Nc1ccc2c(c1)OCO2)Nc1ccc(Br)cn1 | 0.2 | 9.5 | -81.3 | 6.5* | -0.5 | -4.8
O=C(COc1ccccc1C(=O)Nc1ccccc1)Nc1ccc2c(c1)OCO2 | -0.1 | -0.8 | 0.5 | 7.9* | 0.1 | -2.0
Cc1ccccc1CSCCNS(=O)(=O)c1ccccc1[N+](=O)[O-] | -0.4 | -7.2 | 0.1 | 5.9* | 0.5 | -5.2
COc1cccc2ccc(CN3CCc4nnc(C(C)NC(=O)c5ccco5)n4CC3)nc12 (stereo not given) | -0.1 | 2.6 | 10.2 | 0.5 | . | .
CCc1ccc(C2NCCc3cc4c(cc32)OCCO4)cc1 (stereo not given) | -0.1 | 4.5 | 2.7 | 3.6 | . | .
Fc1ccc(CNc2nccn3c(-c4cccc5cccnc45)cnc23)cc1 | 0.0 | -20.8 | 8.7 | 0.5 | . | .
Cc1ccc2onc(CNC(=O)N3CCCC3)c2c1 | -0.1 | -1.7 | -4.4 | 2.7 | . | .
COc1ccc(CCNc2nc(N3CCCC3)nc(N3CCCC3)n2)cc1OC | 0.4 | 17.9 | -17.7 | 5.1* | 0.9 | -8.2
COc1cn(CC(=O)Nc2cc(C)cc(C)c2)c(CSc2nccc(C)n2)cc1=O | 0.0 | -1.2 | 1.2 | 14.7* | -0.6 | -3.6
Cc1ccc(C(C)(C)C)c(OCCn2ccnc2)c1 | -0.1 | 28.3 | -13.0 | -1.8 | . | .
CCC(C)CNC(=O)C1CCN(C2CCN(Cc3cccc(C)n3)CC2)CC1 (stereo not given) | 0.8 | -5.6 | 7.3 | 2.9 | . | .
C=CCc1cc(OC)ccc1OCCCCN1CCOCC1 | -0.2 | 32.6 | -1.5 | -0.9 | . | .
SMILES | FBW7 act | MITF inh | TEAD-YAP block | GPR151 activ | GPR151 confirm | GPR119 ag
Cc1nc(C)n(CC(=O)N2CCC3(CC2)CC3C(=O)NCCCc2ccccc2)n1 (stereo not given) | -0.2 | -4.7 | 1.8 | -0.8 | . | .
Fc1ccc(N2CN(Cc3ccco3)CNC2=S)cc1 | 0.2 | 4.1 | 12.4 | -0.4 | . | .
Cc1cnc(N2CCC(N3CCOCC3)CC2)nc1NC1CCN(Cc2ccccc2)CC1 | 0.0 | 3.0 | 8.5 | -0.1 | . | .
COC(=O)C(C)n1c(=O)c2c(nc3n(-c4ccc(C)c(C)c4)c(C)c(C)n23)n(C)c1=O (stereo not given) | -0.1 | 4.5 | -1.1 | 5.3* | 0.1 | 3.7
O=C1CN(S(=O)(=O)c2cccc(Cl)c2Cl)c2ccccc2N1 | 0.0 | -1.8 | -8.3 | 6.8* | 1.4 | 1.4
COc1ccc(C2=C/C(=C/c3ccc([N+](=O)[O-])cc3)C(=O)O2)cc1 | -0.1 | -5.7 | -1.2 | -0.5 | . | .
Fc1ccccc1-c1cccc2ccc(N3CCN(c4ncnc5nc[nH]c45)CC3)nc12 | -0.1 | -6.1 | -6.9 | 6.3* | 0.1 | 11.9
O=C(CSc1nc2ccccc2c2nc3ccccc3n12)NCc1ccccc1 | 0.0 | 23.8 | 3.2 | -1.0 | . | .
Oc1ccccc1CNc1ccc2c(c1)OCCO2 | -0.2 | 4.6 | -19.2 | -0.5 | . | .
COc1ccc(-c2noc(CSc3nc(N)c(-c4ccccc4)c(=O)[nH]3)n2)cc1OC | -0.1 | -11.5 | 5.5 | 5.7* | -0.3 | -1.1
C[n+]1cccc(C(=O)Nc2ccccc2)c1 | 0.3 | 16.8 | -0.9 | 5.4* | -1.1 | -7.6
Cc1ccccc1OCc1nc(-c2cccs2)no1 | 0.6 | -13.3 | -69.2 | 0.3 | . | .
CCN1C(=O)CC(N2CCC(C(=O)N3CCOCC3)CC2)C1=O (stereo not given) | -0.2 | -3.9 | 0.8 | 15.1* | 1.0 | 14.2
COc1ccc(Cl)cc1S(=O)(=O)NC(C)c1ccccc1 (stereo not given) | -0.1 | 0.8 | -0.6 | 0.6 | . | .
COCCCn1c(=O)[nH]c2ncc(-c3cccc(NC(C)=O)c3)nc21 | -0.4 | 17.4 | 5.3 | -0.2 | . | .
COc1ccccc1N(CC(=O)N(C)C)S(C)(=O)=O | 0.1 | 16.1 | 8.2 | 6.1* | 1.3 | 17.4
CCOC(=O)c1c(N2C(=O)C3C4C=CC(C4)C3C2=O)sc2c1CCC(C)C2 (stereo not given) | -0.3 | -1.8 | 12.1 | 7.3* | -0.1 | -3.2
O=C(NCCc1ccc(F)cc1)C(=O)Nc1cccc(Cl)c1 | 0.2 | 6.4 | 11.4 | 0.2 | . | .
Cc1cc(C)c(OCCCCN2CCNCC2)c(C)c1 | 0.0 | 0.2 | -3.5 | -0.2 | . | .
O=C(COc1ccc(F)cc1Br)NNC(=O)Cn1nnc(-c2ccccc2)n1 | -0.2 | -17.8 | -0.5 | -0.6 | . | .
CCOC(=O)c1[nH]c(C)c(C(=O)Nc2ccc(Br)cc2F)c1C | 0.1 | -1.0 | -6.0 | -0.6 | . | .
CCc1cc2c(SCC(=O)c3cccs3)ncnc2s1 | 0.1 | 8.5 | -15.1 | 5.1* | -0.7 | -12.6
COC(=O)C1=C(C)N(C)C(=O)C1 | 0.2 | 6.7 | -3.6 | 0.6 | . | .
CCCNc1nnnc2c1cnn2-c1ccccc1 | 0.1 | 8.1 | -33.8 | 0.5 | . | .

Compound activity (PubChem BioAssay)
